A selection: hits, their analogues and other compounds. The true share with any hit is near 11%.
Pf growth 48h – inhibits P. falciparum growth in the first generation, 48 h | hit rate 5.9% among 310,000 | P. falciparum luciferase growth in erythrocytes, 48 h | Potency, µM (highest dose often 28.7 µM), without a hit: at the top dose activity change, negative = inhibition, hits mostly inhibitors
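Luminescence readout; reporter = integrated firefly luciferase in P. falciparum. RBC culture at 2% hematocrit, 0.1% parasitemia final, 37 C/5% CO2; decreased signal taken as growth inhibition.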
AmpC inh no detg – blocks E. coli AmpC beta-lactamase in detergent-free assay. P00811. AmpC nitrocefin hydrolysis, absorbance 480 nm, 0.0001% Triton. Potency, µM (titrated, usually from 57.1 µM), for inactives: top-dose activity change, negative = inhibition, hits mostly inhibitors. hit rate 0.52% among 330,000. AID 485341;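 further: plate controls were no compound for no effect and no enzyme for full effect; nearly all actives have a fitted effect of over 20% in size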
Target sequence (P00811 whole entry, looked up): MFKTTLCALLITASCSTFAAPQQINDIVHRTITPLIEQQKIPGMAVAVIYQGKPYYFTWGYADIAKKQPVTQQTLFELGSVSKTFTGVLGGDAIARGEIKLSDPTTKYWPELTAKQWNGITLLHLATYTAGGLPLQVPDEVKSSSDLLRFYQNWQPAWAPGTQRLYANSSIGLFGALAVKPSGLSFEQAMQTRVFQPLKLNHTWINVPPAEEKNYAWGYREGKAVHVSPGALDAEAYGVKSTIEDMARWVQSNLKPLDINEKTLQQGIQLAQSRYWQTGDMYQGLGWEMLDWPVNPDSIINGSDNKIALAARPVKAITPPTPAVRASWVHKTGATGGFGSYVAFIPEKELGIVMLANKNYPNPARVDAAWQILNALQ
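20 mM phosphate pH 7.0 + 0.01% (detergent screen) or 0.0001% Triton X-100; 5.3 nM AmpC reagent; cpd preinc 15 min RT; nitrocefin (800 uM stock) to start; A480 q20 s × 4 min; Activity was normalised to no-enzyme and no-compound control wells.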
AmpC inh detg – inhibitors of E. coli AmpC beta-lactamase with detergent; P00811; AmpC hydrolysis of nitrocefin, absorbance 480 nm, 0.01% Triton; Potency, µM (highest dose often 114 µM), without a hit: top-dose activity change, negative = inhibition, actives largely listed as inhibitors; hit rate 0.041% among 370,000;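 further: 0% = no-compound wells and -100% = no-enzyme wells; nearly all actives have a fitted effect of over 25% in size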
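AmpC (5.3 nM in the dispensed reagent) in 20 mM phosphate pH 7.0 with 0.01% (detergent screen) or 0.0001% Triton X-100 was preincubated with compounds for 15 min at room temperature. Nitrocefin was then added from an 800 uM solution, and hydrolysis was followed at 480 nm.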
HCV inhibitor – HCV inhibition; Huh7.5.1 HCVcc-Cre infection, luciferase reporter, 44 h; Potency, µM (doses to about 41.8 µM), for inactives: at the top dose activity change, negative = inhibition, actives largely listed as inhibitors; hit rate 3.4% among 340,000; AID 651820
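Seed cells (1,000/well) for 4 h; treat with compound and infect with HCVcc-Cre, moi about 0.5. Incubate 44 h, then detect luciferase activity.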
Pf growth 96h – P. falciparum growth inhibition at 96 hours; P. falciparum luciferase reporter growth, 96 h; AID 504834; Potency, µM (titrated, usually from 28.7 µM), for the others: at the top dose activity change, negative = inhibition, hits mostly inhibitors; hit rate 6.9% among 320,000
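Readout is luminescence from an integrated firefly luciferase in P. falciparum. Red cells, 2% hematocrit and 0.05% parasitemia final, were cultured with compound through two parasite generations (96 hours) at 37 C, 5% CO2.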
AMA1 RON2 block – disrupts binding of P. falciparum AMA1 to RON2. Potency, µM (titrated, usually from 58.2 µM), for inactives: at the highest dose activity change, negative = inhibition, actives largely listed as inhibitors. hit rate 0.2% among 360,000. AlphaScreen AMA1-biotinylated RON2 peptide binding;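 further: 0% = vehicle wells and -100% = peptide control; nearly all actives have a fitted effect of over 45% in size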
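AMA1 (3D7) with his tag at 25 nM final met compounds first, then biotinylated RON2 peptide at 25 nM; detection used donor plus acceptor beads, 10 µg/mL apiece, read by AlphaScreen after 30 min at room temperature.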
Starred values were filed as active, the others as inactive; ? = inconclusive; . = not tested or not shown; [ ] = dose if it differs, or a comment. The call rests on the fitted dose curve; in most records, active means well fitted curve in the direction sought with a large enough effect; inconclusive means small, poorly fitted or top-dose-only effect, or another doubt; inactive means no such curve, though single readings can be large; an effect the other way counts as inactive or inconclusive. Unless noted, on the % scale 0 is the no-effect control and ±100 the full control effect; potency means the concentration at half of the fitted maximal effect.

SMILES | Pf growth 48h | AmpC inh no detg | AmpC inh detg | HCV inhibitor | Pf growth 96h | AMA1 RON2 block
NNC(=O)c1cc(-c2ccccc2)sc1N | 9.3µM* | -40% | 6% | -9% | ? | 63%
COc1ccccc1-c1cccc([C@@H]2C[C@H]3[C@H](CON3C)CN2Cc2ccccc2)c1 | . | . | . | 8.9µM* | . | ?
CN(Cc1ccc(F)cc1)C(=O)c1cccc(S(=O)(=O)N2CCN(c3ccc(F)cc3)CC2)c1 | -44% | 43% | -20% | 10µM* | ? | ?
Cc1ccccc1CN1CCc2nc(Nc3ccc4c(c3)OCCO4)ncc2C1 | . | . | 3% | . | . | .
Nc1c(C(=O)OCc2ccccc2)c2nc3ccccc3nc2n1Cc1cccs1 | . | -45% | 0% | ? | 15µM* | 17%
CCOc1cc(S(=O)(=O)NCCc2c(C)[nH]c3ccc(C)cc23)ccc1Br | . | . | 5% | . | . | .
CCN(C(=O)c1cn(CC)c(=O)c2cc(OC)c(OC)cc12)c1ccccc1F | . | . | 6% | . | . | .
CCN(CC)CC(=O)Nc1sc(C)cc1C(=O)c1ccccc1 | 3.3µM* | 0% | 2% | 8.9µM* | -12% | 20%
FC(F)(F)c1cc(CCN2CCNC[C@H]2Cc2cccc3ccccc23)cc(C(F)(F)F)c1 | ? | 141% | -15% | ? | ? | -9%
CN(Cc1ccccc1)Cc1nc2c([nH]1)c(=O)n(C)c(=O)n2C | ? | -6% | ? | 3% | 10µM* | 103%
O=c1c2ccccc2nc(/C=C/c2cc(Br)ccc2O)n1CCCO | 1.3µM* | 84% | 3% | ? | ? | -6%
COc1ccc2c(c1)c1c(c(=O)n(-c3cccc(C)c3)c(=O)n1Cc1cccc(Cl)c1)n2C | . | . | -5% | . | . | .
CCc1cc(C(=O)c2ccc(Br)cc2)c(NC(=O)CN(CC)CC)s1 | 5.9µM* | -28% | 3% | -23% | 8.3µM* | 2%
Cc1cc(Nc2cc(Cl)ccc2C)n2nc(-c3ccccc3)nc2n1 | . | . | 15% | . | . | .
COc1ccc(NC(=S)NNC(=S)Nc2cccc(C(F)(F)F)c2)cc1 | ? | -33% | 14% | ? | ? | ?
CC(Cc1ccccc1)NC(=O)c1ccc([N+](=O)[O-])cc1 (stereo not drawn) | 232% | -11% | ? | 1% | ? | 12%[2.32 µM]
COc1cc(/C=C/c2cccc[n+]2C)ccc1OCC(=O)Nc1ccccc1C | ? | 4% | 6% | 6% | -21% | -11%
C=CCn1c(SCC(=O)c2ccc(Cl)cc2)nnc1-c1ccc2c(c1)OCO2 | ? | 10% | -13% | -2% | 12µM* | 23%
COc1ccc(-c2onc(C)c2C)cc1S(=O)(=O)N(C)Cc1ccccc1 | . | . | 0% | . | . | .
COc1ccc(NC(=O)CN2C(=O)C(C)(C)c3cc(S(=O)(=O)N4CCCCC4)ccc32)cc1Cl | . | . | 8% | . | . | .
CCCCOc1ccc(C(=O)NCC2(c3ccccc3)CCOCC2)cc1 | ? | 52% | -2% | 5% | 10µM* | 6%
COc1ccc(CCNC(=O)CCc2c(C)c3cc4c(C)c(C)oc4cc3oc2=O)cc1OC | . | . | 11% | . | . | .
Cc1ccc(C(=O)N2CCC(C(=O)c3c(C)cc(C)cc3C)CC2)cc1 | ? | 66% | -6% | 11µM* | ? | -15%
CN(C)c1cccc(C(=O)Nc2cccc(F)c2)c1 | -31% | -20% | -12% | 1% | -7% | -34%
O=C(NCCS(=O)(=O)N1CCN(c2ccccc2)CC1)C(c1ccccc1)c1ccccc1 | . | . | 19% | . | . | .
CC(=O)c1cc(C(C)=O)c(C)[n+](C)c1C | 10µM* | 0% | -6% | 1% | 24% | -19%
N#Cc1c2ccc(OCC(N)=O)cc2n2ccccc12 | 51% | 2% | 0% | 13µM* | 36% | -3%
CCCNC(=O)CN1C(=O)c2cccnc2Sc2ccccc21 | . | . | -2% | . | . | .
CCc1ccccc1NC(=O)NC(CC)Cn1nnc2ccccc2c1=O (stereo not drawn) | . | . | 16% | . | . | .
O=c1c2ccccc2nc(/C=C/c2cccnc2)n1CCc1ccccc1 | ? | 38% | 6% | -15% | ? | -6%

High-throughput results from PubChem BioAssay.
